# Targets with a hit are over-represented here; the source holds about 7,900 in all. About 0.6% of all pairs of compound and target were hits. Unmarked numbers belong to inactive results.
# Key:
# Experiment in all cases: log2 fold change, soluble protein after heating vs DMSO (PISA); higher = thermal stabilisation; K562 cells, 10 uM, 30 min; active = over 0.2 and 3.5 SD of the protein, either way, in both replicates (recomputed)
# bafetinib = compound: Cc1ccc(NC(=O)c2ccc(CN3CC[C@H](N(C)C)C3)c(C(F)(F)F)c2)cc1Nc1nccc(-c2cncnc2)n1 [bafetinib]
# Outline: (§1)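 K562 cells (2×10^6 cells/mL) were treated with 10 μM compound for 30 min, and aliquots were heated for 3 min over 48°C-58°C. Pooled aliquots were extracted in PBS with 0.5% NP-40 at 4°C, and the supernatant after 21,000xg for 90 min was measured by TMTpro 16plex LC-MS/MS with channel sums equalised. Reported thermal stability, relative to control samples and from duplicates, is a log2 fold change.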
# [1] = compound: Cc1cccc(CC(=O)N2CCc3c2ccc(-c2cn(C)c4ncnc(N)c24)c3F)n1
# Outline: as §1
# nilotinib = compound: Cc1cn(-c2cc(NC(=O)c3ccc(C)c(Nc4nccc(-c5cccnc5)n4)c3)cc(C(F)(F)F)c2)cn1 [nilotinib]
# Outline: as §1
# [2] = compound: Cc1nc(Nc2n[nH]c3c2CN(C(=O)N[C@H](CN(C)C)c2ccccc2)C3(C)C)c2sccc2n1
# Outline: as §1
# dasatinib = compound: Cc1nc(Nc2ncc(C(=O)Nc3c(C)cccc3Cl)s2)cc(N2CCN(CCO)CC2)n1 [dasatinib]
# Outline: as §1
# [3] = compound: Cc1ncc(-c2ccnc(Nc3ccc(S(C)(=O)=O)cc3)n2)n1C(C)C
# Outline: as §1
# [4] = compound: Cn1cc(-c2ccc3c(c2)CCN3C(=O)Cc2cccc(C(F)(F)F)c2)c2c(N)ncnc21
# Outline: as §1
# [5] = compound: Cn1cc(-c2ccc3nnc(C(F)(F)c4ccc5ncccc5c4)n3n2)cn1
# Outline: as §1
# tipifarnib = compound: Cn1cncc1[C@@](N)(c1ccc(Cl)cc1)c1ccc2c(c1)c(-c1cccc(Cl)c1)cc(=O)n2C [tipifarnib]
# Outline: as §1
# mubritinib = compound: FC(F)(F)c1ccc(/C=C/c2nc(COc3ccc(CCCCn4ccnn4)cc3)co2)cc1 [mubritinib]
# Outline: as §1
# UniProt Q13247, sequence (Q13247 whole entry, looked up): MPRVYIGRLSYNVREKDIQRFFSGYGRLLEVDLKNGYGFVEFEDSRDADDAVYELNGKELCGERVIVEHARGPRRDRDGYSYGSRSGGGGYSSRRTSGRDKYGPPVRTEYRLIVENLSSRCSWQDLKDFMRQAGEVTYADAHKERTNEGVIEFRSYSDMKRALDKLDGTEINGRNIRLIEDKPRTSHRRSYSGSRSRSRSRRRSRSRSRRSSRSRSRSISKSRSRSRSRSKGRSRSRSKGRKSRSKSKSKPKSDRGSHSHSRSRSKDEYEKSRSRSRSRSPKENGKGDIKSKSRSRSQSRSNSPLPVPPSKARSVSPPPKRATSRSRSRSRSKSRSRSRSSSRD
# UniProt Q92544, sequence (Q92544 whole entry, looked up): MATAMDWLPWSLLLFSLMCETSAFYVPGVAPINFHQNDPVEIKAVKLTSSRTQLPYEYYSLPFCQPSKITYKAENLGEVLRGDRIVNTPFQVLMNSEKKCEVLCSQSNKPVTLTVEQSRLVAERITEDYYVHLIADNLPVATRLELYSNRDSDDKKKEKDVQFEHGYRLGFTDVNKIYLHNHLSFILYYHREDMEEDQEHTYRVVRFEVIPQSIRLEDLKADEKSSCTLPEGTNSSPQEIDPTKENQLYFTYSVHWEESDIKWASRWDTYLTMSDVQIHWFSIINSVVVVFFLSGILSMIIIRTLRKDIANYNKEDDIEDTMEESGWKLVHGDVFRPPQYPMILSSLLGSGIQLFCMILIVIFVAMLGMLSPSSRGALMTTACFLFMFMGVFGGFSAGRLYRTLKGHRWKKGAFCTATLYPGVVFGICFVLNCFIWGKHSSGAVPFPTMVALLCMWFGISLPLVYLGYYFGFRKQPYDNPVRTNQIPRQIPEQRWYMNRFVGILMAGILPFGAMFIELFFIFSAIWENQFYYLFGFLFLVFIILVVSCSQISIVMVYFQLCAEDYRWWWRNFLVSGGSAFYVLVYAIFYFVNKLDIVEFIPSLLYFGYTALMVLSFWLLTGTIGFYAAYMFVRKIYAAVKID
# UniProt A6NHR9, sequence (A6NHR9 whole entry, looked up): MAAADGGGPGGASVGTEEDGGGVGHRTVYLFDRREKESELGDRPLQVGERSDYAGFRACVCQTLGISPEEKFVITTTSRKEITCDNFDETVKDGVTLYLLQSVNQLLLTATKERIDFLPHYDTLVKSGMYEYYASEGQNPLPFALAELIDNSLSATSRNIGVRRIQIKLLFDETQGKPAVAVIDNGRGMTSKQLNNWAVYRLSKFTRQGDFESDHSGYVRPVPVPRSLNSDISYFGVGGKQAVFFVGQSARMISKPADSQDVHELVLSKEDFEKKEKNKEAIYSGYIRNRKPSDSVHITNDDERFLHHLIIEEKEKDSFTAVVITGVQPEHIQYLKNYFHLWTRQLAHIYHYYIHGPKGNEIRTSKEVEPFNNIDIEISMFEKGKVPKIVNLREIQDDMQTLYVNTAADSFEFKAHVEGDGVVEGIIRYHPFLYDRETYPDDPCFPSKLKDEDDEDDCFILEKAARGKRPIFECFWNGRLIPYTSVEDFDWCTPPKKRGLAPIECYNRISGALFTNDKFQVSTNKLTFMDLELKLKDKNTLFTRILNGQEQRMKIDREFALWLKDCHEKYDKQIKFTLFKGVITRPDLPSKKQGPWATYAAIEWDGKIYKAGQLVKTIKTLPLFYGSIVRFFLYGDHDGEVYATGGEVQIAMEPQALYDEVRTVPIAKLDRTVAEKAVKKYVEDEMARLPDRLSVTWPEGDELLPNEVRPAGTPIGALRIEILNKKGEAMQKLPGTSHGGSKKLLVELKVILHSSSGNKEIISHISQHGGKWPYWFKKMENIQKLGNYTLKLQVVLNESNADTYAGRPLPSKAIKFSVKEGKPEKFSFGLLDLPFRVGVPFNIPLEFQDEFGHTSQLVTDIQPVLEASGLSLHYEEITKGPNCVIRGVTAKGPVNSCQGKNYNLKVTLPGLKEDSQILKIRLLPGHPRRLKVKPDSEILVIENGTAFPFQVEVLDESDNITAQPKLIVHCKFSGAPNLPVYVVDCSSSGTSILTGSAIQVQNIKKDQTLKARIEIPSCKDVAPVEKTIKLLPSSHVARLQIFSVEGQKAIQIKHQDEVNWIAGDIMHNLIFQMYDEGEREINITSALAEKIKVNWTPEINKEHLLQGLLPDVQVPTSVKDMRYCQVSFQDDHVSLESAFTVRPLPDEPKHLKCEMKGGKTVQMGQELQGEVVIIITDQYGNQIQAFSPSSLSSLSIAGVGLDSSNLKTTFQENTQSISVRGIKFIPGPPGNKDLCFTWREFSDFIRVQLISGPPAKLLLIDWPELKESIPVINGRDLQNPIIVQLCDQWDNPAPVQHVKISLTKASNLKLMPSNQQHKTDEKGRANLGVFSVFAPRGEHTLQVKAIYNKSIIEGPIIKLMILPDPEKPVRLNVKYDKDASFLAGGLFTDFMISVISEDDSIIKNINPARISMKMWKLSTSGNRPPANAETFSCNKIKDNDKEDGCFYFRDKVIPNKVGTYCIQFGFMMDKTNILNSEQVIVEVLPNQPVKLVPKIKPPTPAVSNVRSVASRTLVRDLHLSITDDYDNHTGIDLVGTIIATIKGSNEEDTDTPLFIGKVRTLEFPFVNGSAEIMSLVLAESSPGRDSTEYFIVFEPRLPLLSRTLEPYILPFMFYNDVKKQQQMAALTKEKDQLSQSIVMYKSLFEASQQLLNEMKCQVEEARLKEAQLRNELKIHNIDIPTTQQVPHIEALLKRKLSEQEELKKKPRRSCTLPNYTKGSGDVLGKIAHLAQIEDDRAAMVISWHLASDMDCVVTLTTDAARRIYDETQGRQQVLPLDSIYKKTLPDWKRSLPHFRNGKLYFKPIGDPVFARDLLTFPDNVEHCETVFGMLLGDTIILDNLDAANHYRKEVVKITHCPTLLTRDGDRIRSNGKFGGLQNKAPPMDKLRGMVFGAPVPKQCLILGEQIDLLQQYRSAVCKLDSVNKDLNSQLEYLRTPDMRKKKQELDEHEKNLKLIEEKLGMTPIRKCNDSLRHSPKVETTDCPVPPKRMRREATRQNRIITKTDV
# UniProt Q96BZ9, sequence (Q96BZ9 whole entry, looked up): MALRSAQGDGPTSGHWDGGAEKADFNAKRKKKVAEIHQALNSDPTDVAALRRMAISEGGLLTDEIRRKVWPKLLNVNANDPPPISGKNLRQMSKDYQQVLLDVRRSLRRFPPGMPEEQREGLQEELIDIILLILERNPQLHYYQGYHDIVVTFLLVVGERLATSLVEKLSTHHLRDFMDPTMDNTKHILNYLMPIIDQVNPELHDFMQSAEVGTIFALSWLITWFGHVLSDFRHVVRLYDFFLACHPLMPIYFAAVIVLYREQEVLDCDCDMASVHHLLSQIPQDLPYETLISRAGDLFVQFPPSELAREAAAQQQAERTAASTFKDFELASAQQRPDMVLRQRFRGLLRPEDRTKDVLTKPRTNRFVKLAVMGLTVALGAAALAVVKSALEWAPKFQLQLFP
# UniProt Q92797, sequence (Q92797 whole entry, looked up): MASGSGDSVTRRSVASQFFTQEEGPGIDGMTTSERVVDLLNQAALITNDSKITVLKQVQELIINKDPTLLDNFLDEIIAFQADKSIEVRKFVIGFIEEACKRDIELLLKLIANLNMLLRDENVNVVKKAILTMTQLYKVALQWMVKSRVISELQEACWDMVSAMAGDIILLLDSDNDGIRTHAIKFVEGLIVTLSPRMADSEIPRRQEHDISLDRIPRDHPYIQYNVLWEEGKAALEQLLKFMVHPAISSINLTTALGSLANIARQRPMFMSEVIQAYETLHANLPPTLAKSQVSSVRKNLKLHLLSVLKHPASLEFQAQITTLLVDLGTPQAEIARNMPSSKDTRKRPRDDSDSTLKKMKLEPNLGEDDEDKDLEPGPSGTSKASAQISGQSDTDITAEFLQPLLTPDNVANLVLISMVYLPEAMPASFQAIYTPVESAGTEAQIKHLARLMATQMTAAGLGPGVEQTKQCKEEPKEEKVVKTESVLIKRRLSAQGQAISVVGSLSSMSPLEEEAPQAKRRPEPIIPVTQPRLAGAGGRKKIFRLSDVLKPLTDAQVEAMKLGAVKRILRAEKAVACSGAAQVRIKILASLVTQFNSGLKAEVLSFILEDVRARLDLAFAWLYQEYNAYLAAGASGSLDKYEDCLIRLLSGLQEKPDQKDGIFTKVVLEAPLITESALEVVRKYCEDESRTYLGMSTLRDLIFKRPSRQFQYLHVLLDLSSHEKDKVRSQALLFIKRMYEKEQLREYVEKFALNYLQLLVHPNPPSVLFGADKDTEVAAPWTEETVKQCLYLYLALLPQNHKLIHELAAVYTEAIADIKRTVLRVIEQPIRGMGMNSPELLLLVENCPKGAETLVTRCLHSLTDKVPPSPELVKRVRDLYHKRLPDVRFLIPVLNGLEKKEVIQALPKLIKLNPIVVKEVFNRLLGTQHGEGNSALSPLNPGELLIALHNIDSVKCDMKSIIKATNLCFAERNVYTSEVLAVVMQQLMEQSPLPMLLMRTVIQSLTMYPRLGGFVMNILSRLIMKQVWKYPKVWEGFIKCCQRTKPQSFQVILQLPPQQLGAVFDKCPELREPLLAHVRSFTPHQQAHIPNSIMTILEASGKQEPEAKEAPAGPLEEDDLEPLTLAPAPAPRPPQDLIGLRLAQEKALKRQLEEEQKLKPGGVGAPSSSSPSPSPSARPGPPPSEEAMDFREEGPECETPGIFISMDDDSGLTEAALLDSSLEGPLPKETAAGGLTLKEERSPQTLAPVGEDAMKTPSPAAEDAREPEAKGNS
# UniProt Q9BSF4, sequence (Q9BSF4 whole entry, looked up): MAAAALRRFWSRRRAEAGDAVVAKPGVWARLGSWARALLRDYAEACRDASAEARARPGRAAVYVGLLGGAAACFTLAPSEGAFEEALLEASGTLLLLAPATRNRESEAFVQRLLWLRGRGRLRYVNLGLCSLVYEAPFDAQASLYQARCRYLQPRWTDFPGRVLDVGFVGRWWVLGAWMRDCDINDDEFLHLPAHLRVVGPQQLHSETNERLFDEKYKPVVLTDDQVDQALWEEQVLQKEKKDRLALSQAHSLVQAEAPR
Target,log2 fold change (bafetinib),log2 fold change [1],log2 fold change (nilotinib),log2 fold change [2],log2 fold change (dasatinib),log2 fold change [3],log2 fold change [4],log2 fold change [5],log2 fold change (tipifarnib),log2 fold change (mubritinib)
STARD9 (UniProt Q9P2P6),0.012,-0.029,0.016,0.157,0.091,0.002,0.076,0.047,0.07,0.129
SLK isoform 2 (UniProt Q9H2G2),-0.032,-0.076,-0.041,-0.169,-0.085,0.015,-0.289 (active),0.004,-0.018,0.026
SQSTM1 (UniProt Q13501),-0.138,0.056,0.042,-0.227,-0.006,0.172,0.001,0.022,0.186,0.034
TGFBR1 isoform 2 (UniProt P36897),-0.009,-0.052,-0.049,-0.018,–,0.007,-0.046,0.001,0.017,-0.113
TCOF1 isoform 4 (UniProt Q13428),-0.037,-0.012,-0.022,0.045,0.048,-0.034,-0.046,-0.014,0.022,0.025
SRSF3 (UniProt P84103),0.126,-0.028,0.075,-0.544 (active),0.173,0.082,-0.199,-0.154,0.134,-0.097
SREK1 isoform 2 (UniProt Q8WXA9),0.07,0.015,0.156,-0.593 (active),-0.095,0.005,-0.006,-0.11,0.031,0.063
TM9SF4 (UniProt Q92544),0.034,0.252 (active),0.005,0.012,0.127,0.037,-0.021,0.004,-0.061,0.007
SRC isoform 2 (UniProt P12931),-0.054,-0.037,-0.041,-0.499,–,-0.136,0.008,-0.163,0.005,0.031
STEAP3 isoform 2 (UniProt Q658P3),-0.044,0.058,-0.001,-0.061,-0.028,0.03,0.039,0.11,-0.085,-0.034
STRN (UniProt O43815),-0.016,0.063,0.014,0.048,-0.068,-0.008,0.022,-0.064,0,0.021
SRSF6 (UniProt Q13247),0.578,0.192,0.155,-0.813 (active),0.079,0.095,-0.251,–,0.212,-0.014
SSBP4 (UniProt Q9BWG4),-0.045,-0.069,0.038,0.014,-0.021,0.053,–,0.033,0.301,0.066
TIMM29 (UniProt Q9BSF4),-0.051,-0.077,-0.002,0.069,-0.031,-0.039,-0.029,0.057,-0.046,0.064
SSX2 (UniProt Q16385),-0.098,-0.011,0.003,-0.061,0.014,-0.042,-0.039,0.012,-0.015,-0.048
SRSF11 (UniProt Q05519),0.071,0.105,-0.024,-1.01 (active),-0.034,-0.001,-0.078,0.015,-0.029,-0.01
TK1 (UniProt P04183),-0.04,-0.028,-0.002,0.028,0.032,-0.036,0.015,0,0,0.056
SRSF9 (UniProt Q13242),0.166,-0.02,0.014,0.05,0.422,0.001,-0.377,-0.129,0.298,-0.189
SMCHD1 (UniProt A6NHR9),0.306,0,0.037,-0.011,-0.319,-0.044,-0.061,-0.084,-0.003,-0.136
SPIRE1 (UniProt Q08AE8),-0.06,-0.194,0.007,0.063,–,-0.046,-0.155,-0.026,–,0.098
SLC7A6 (UniProt Q92536),0.042,0.029,0.046,0.008,0.04,-0.007,0.024,-0.087,-0.016,0.049
TELO2 (UniProt Q9Y4R8),0.069,0.158,-0.023,-0.041,-0.039,0.039,-0.058,0.046,-0.185,0.103
SUPT5H (UniProt O00267),-0.044,0.033,-0.055,-0.042,-0.082,0.01,0.024,0.036,-0.037,0.031
TBC1D20 isoform 3 (UniProt Q96BZ9),-0.03,-0.083,0.07,-0.023,–,0.033,0.121,0.233,-0.077,0.129
SUCLA2 (UniProt Q9P2R7),0,-0.065,-0.098,0.057,-0.149,-0.04,0.005,0.038,-0.01,-0.697 (active)
SYMPK (UniProt Q92797),-0.027,0.036,-0.192,-0.001,-0.156,0.037,-0.017,-0.043,-0.152,0.015
SMG1 (UniProt Q96Q15),0.059,-0.012,0.03,-0.061,-0.266,-0.015,-0.035,0.023,-0.098,0.064
SLC38A7 (UniProt Q9NVC3),-0.142,0.016,0.05,-0.023,–,-0.053,-0.005,0.084,0.056,-0.007
STK38L (UniProt Q9Y2H1),-0.02,-0.065,-0.032,-0.238,-0.012,-0.03,-0.122,-0.582,–,0.081
SRI (UniProt P30626),-0.001,0.062,0.017,0.001,0.04,-0.036,0.113,0.328,-0.072,0.01
